The structures appear in SMILES notation. Records with an inconclusive call do not appear. Activity calls are given as the source filed them. Unless noted, the call rests on the fitted dose curve; in most records, active means well fitted curve in the direction sought with a large enough effect; inconclusive means small, poorly fitted or top-dose-only effect, or another doubt; inactive means no such curve, though single readings can be large; an effect the other way counts as inactive or inconclusive.

For test [1], the target named is Cytochrome P450 3A4 (Homo sapiens) (UniProt P08684). Nature of the test: qHTS Assay for Inhibitors and Substrates of Cytochrome P450 3A4 (AID 884). Further: nearly all actives have a fitted effect of over 50% in size. Further: potency means the concentration at half of the fitted maximal effect. On activity change, negative = inhibition: on the % scale 0 is the no-effect control and ±100 the full control effect. Summed up: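 Luminescent readout of luciferin produced by CYP3A4 (20 nM) dealkylation of Luciferin-PPXE, 25 uM (its KM). NADPH-driven reaction ran 60 min at RT after 10 min compound preincubation; data scaled to 57 uM ketoconazole as 100% inhibition.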
Chain of Cytochrome P450 3A4 (Homo sapiens) (P08684 whole entry, looked up): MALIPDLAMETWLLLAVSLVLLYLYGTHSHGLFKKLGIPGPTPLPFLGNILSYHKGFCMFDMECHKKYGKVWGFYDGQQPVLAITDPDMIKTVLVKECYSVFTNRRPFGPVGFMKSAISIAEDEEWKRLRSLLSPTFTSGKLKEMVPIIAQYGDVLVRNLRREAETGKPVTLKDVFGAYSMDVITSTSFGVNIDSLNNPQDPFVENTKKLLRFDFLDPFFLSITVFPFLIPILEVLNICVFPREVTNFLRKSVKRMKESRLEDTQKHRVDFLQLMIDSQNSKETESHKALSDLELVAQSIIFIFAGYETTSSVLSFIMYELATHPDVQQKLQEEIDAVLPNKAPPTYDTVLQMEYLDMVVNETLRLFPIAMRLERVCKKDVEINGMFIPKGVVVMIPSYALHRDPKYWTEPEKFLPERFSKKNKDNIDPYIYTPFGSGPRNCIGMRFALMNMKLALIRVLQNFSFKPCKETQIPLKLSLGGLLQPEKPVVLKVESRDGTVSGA
Background: In qHTS, concentration-response curves come from the screen itself.

Test [2] shares this target. As to the kind of experiment: qHTS Assay for Activators of Cytochrome P450 3A4 (AID 885). Further: nearly all actives have a fitted effect of over 65% in size. Further: potency means the concentration at half of the fitted maximal effect. The procedure, abridged:
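Activators are scored by enhanced luminescence from CYP3A4 conversion of luciferin-PPXE (25uM, equal to KM) to luciferin, after 60 min at RT with an NADPH-regenerating system.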

A short description of test [3]: Confirmation and Secondary Assay for Modulators of Hemoglobin Beta Chain Splicing at IVS2 654 locus (AID 910).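 Further: HeLa cells stably carrying EGFP split by mutant beta-globin IVS2-654 intron; per-well total GFP intensity by laser scanning cytometry after 2-day treatment; % of control where 0% means no effect.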 The procedure, abridged: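 Readout: per-well total peak green fluorescence (488 nm ex, 500–520 nm em) from objects 5–250 µm, reflecting correct splicing of an EGFP-654 reporter. Compounds were applied for 2 days at 37 °C to overnight-plated HeLa EGFP-654 cells; controls were DMSO and 500 nM IVS2-654 PNA.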

A short description of test [4]: Confirmation and Secondary Assay for Modulators of Hemoglobin Beta Chain Splicing at IVS2 705 locus (AID 930).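 Further: HeLa cells stably expressing the EGFP-705 splicing reporter; % of control where 0% means no effect.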 Summed up: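 HeLa cells stably carrying EGFP interrupted by mutant beta-globin IVS2-705 intron (CMV-driven) were seeded at 500 cells/well, treated next day with compound for 2 days at 37C; corrected splicing restores EGFP, read as total peak GFP intensity per well.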

Test [5] is described as follows: qHTS Assay for Lipid Storage Modulators (AID 1519; calls by dose curve; on activity change, negative = inhibition: on the % scale 0 is the no-effect control and ±100 the full control effect). The conditions noted are these: Drosophila S3 cells, BODIPY lipid droplet/cell ratio, laser cytometry, cells loaded with oleic acid; for activity change, negative = inhibition: at 57.5 µM (top of the series). The procedure, abridged: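 Cells seeded at 5,000 per well were treated with compounds over a concentration series and loaded with oleic acid (400 uM, as added). Lipid droplet fluorescence (488 nm excitation, 500-530 nm channel) was read by laser-scanning cytometry and normalized to 20 uM Triacsin C.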

Test [6] addresses Ubiquitin carboxyl-terminal hydrolase 1 (Homo sapiens) (UniProt O94782). Nature of the test: Inhibitors of USP1/UAF1: Pilot qHTS (AID 504865).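 Further: rhodamine fluorescence freed from ubiquitin-rhodamine substrate followed over time; top concentration of the series differs between compounds; on the % scale 0 is the no-effect control and ±100 the full control effect; nearly all actives have a fitted effect of over 35% in size.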 The procedure, abridged:
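In 50mM HEPES pH 7.8 containing 0.5mM EDTA, 1mM TCEP, 0.1 mg/ml BSA and 0.01% Tween-20, 1nM USP1/UAF1 is exposed to compound for 15 min, then Ub-Rho (150nM final) is added and fluorescence is read over time.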

Where [7] appears, read: measured here: cell count channel max response.
The mark [8] stands for this setting: measured here: lipid channel max response.

Chain of Ubiquitin carboxyl-terminal hydrolase 1 (Homo sapiens) (O94782 whole entry, looked up): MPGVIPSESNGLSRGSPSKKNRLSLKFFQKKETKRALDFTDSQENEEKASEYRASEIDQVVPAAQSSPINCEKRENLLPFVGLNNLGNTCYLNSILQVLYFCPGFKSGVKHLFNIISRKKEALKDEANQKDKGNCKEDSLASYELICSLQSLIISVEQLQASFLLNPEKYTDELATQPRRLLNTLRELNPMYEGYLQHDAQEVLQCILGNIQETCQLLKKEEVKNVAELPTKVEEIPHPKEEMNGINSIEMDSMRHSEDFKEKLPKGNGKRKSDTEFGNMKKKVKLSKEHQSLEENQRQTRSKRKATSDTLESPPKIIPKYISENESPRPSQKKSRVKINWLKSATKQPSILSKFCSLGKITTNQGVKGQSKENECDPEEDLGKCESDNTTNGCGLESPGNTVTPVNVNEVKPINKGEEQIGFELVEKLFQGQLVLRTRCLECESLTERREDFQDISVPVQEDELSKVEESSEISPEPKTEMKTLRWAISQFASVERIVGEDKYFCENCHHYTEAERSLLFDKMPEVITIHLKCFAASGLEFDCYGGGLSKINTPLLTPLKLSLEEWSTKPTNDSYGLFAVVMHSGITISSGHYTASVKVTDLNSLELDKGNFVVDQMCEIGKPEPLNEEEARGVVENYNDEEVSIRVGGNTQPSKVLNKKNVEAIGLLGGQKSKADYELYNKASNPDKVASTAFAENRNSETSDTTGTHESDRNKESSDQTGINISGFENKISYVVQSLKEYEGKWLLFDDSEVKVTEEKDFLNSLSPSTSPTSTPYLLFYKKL

For `CCN(CC)Cc1ccc(Nc2ccnc3cc(Cl)ccc23)cc1O`, the Potency entry in test [1], in test [3], in test [4] and in test [6] was “inactive” each time. Further, the Potency in test [2] was 7.94 µM (active). Moreover, the activity change, negative = inhibition in test [5] was -0.352% (inactive). Also, the results for the max response in test [5] (setting [7]) and in test [5] (setting [8]) were 18.7% and 21.7%, respectively.

Turning to `CC1(C)SC2C(NC(=O)C(NC(=O)N3CCNC3=O)c3ccccc3)C(=O)N2C1C(=O)O` (stereo unspecified), the Potency entry in test [1], in test [3], in test [4] and in test [6] was “inactive” each time. Moreover, the activity change, negative = inhibition in test [5] is 8.06% (inactive). Also, the max response is 17.4% in test [5] (setting [7]) and 28.9% in test [5] (setting [8]).

On to `C[C@@H]1OC(OC2C(OC3CC[C@@]4(C)C5CC=C6C7CC(C)(C)CC[C@@]7(C(=O)O)CCC6(C)C5(C)CCC4[C@]3(C)CO)OCC(O)C2O)C(O)C(O)C1O` (stereo partly specified), for which the Potency entry in test [1], in test [3], in test [4] and in test [6] was “inactive” throughout. The activity change, negative = inhibition in test [5] is 3.66% (inactive). The values for the max response in test [5] (setting [7]) and in test [5] (setting [8]) were 9.24% and 14.3%, respectively.

For `CC(C)/C(O)=C1/C(=O)OC(c2ccoc2)[C@@]2(C)C(O)C(O)[C@@]34OC5(C)OC67CC(C)(C(O)[C@@]6(O)C(O)[C@@]3(O5)C12)C(CC(=O)O)[C@@]74C` (stereo partly specified), the Potency in test [1] was 12.6 µM (active). The Potency entry in test [2], in test [3], in test [4] and in test [6] was “inactive” in each case. Also, the activity change, negative = inhibition in test [5] was 0.873% (inactive). Also, the max response in test [5] (setting [7]) was -1.97%; in test [5] (setting [8]), 0.302%.

As to `CC(=O)Oc1cc(-c2coc3cc(OC(C)=O)c(OC(C)=O)c(OC(C)=O)c3c2=O)cc(OC(C)=O)c1OC(C)=O`, the Potency entry in test [1], in test [3], in test [4] and in test [6] was “inactive” throughout. Further, the activity change, negative = inhibition in test [5] was 13.7% (inactive). The max response amounted to 12.1% in test [5] (setting [7]) and 28.6% in test [5] (setting [8]).

`CC(=O)OCC(=O)C1CCC2C3CCC4=CC(=O)CC[C@@]4(C)C3CC[C@]12C` (stereo partly specified): the Potency entry in test [1], in test [3], in test [4] and in test [6] was “inactive” each time. Also, the Potency in test [2] was 3.16 µM (active). The activity change, negative = inhibition in test [5] is 5.85% (inactive). For the same compound, the max response in test [5] (setting [7]) was found to be 5.1%; in test [5] (setting [8]) it was 13.2%.

On to `COc1c(OC)c2occc2c2oc(=O)ccc12`, for which the Potency in test [1] is 10 µM (active). The Potency entry in test [2], in test [4] and in test [6] was “inactive” throughout. Further, the activity change, negative = inhibition in test [5] is 12.4% (inactive). The max response amounted to 0.397% in test [5] (setting [7]) and 12.4% in test [5] (setting [8]).

On to `COC(=O)CC1C(C)(C)C(OC(C)=O)C2CC3C4CC(=O)OC(c5ccoc5)[C@]4(C)CCC3[C@@]1(C)C2=O` (stereo partly specified), for which the Potency in test [1] is 0.631 µM (active). Also, the Potency result in test [2], in test [3], in test [4] and in test [6] was “inactive” in each case. For the same compound, the activity change, negative = inhibition in test [5] is -20.8% (inactive). Besides, the max response was 1.85% in test [5] (setting [7]) and -17.5% in test [5] (setting [8]).

With `OC/C=C/c1ccc(O)c(O)c1`, in test [1], the Potency is 15.8 µM (active). Also, the Potency result in test [2], in test [3], in test [4] and in test [6] was “inactive” in each case. The activity change, negative = inhibition in test [5] is 8.76% (inactive). For the same compound, the max response in test [5] (setting [7]) turned out to be 13.5%; in test [5] (setting [8]), 23.8%.

For `Nc1ncnc2c1ncn2C1OC(COP(=O)(O)O)C(O)C1O` (stereo unspecified), the Potency entry in test [1], in test [3], in test [4] and in test [6] was “inactive” in each case. The activity change, negative = inhibition in test [5] was 5.46% (inactive). For the same compound, the max response came out at 29.6% in test [5] (setting [7]) and 41.9% in test [5] (setting [8]).

Turning to `CC(=O)NC1C(O)C[C@@](O)(C(=O)O)OC1[C@@H](O)C(O)CO` (stereo partly specified), the Potency entry in test [1], in test [3], in test [4] and in test [6] was “inactive” in each case. Further, the activity change, negative = inhibition in test [5] is 3.62% (inactive). Also, the max response in test [5] (setting [7]) amounted to 13.3%; in test [5] (setting [8]) it was 18.3%.

For the compound `Cc1cc(O)cc(O)c1C(=O)O`, the Potency in test [1] was 25.1 µM (active). Further, the Potency entry in test [2], in test [4] and in test [6] was “inactive” throughout. In test [5], the activity change, negative = inhibition was 4.63% (inactive). Further, the max response in test [5] (setting [7]) came out at 10.6%; in test [5] (setting [8]) it was 18.2%.

On to `COC(=O)CC1C(C)(C)C(OC(C)=O)[C@@]2(O)C=C3C4CC(=O)OC(c5ccoc5)[C@]4(C)CCC3[C@@]1(C)C2=O` (stereo partly specified), for which, in test [1], the Potency is 7.94 µM (active). Moreover, the Potency result in test [2], in test [3], in test [4] and in test [6] was “inactive” each time. In addition, the activity change, negative = inhibition in test [5] was 10.4% (inactive). Also, the max response in test [5] (setting [7]) was 10.1%; in test [5] (setting [8]), 21.8%.

Turning to `CC(=O)OC1CC(OC(C)=O)[C@]2(C)C(CC(=O)[C@]3(C)C2CC[C@@]2(C)C(c4ccoc4)OC(=O)C4O[C@@]423)C1(C)C` (stereo partly specified), the Potency in test [1] was 20 µM (active). For the same compound, the Potency entry in test [2], in test [3], in test [4] and in test [6] was “inactive” each time. The activity change, negative = inhibition in test [5] was 4.36% (inactive). Also, the max response was 11.4% in test [5] (setting [7]) and 20.9% in test [5] (setting [8]).

For `COc1ccc(-c2c(O)c3c(OC)c4c(cc3oc2=O)OC(C)(C)C=C4)cc1`, the Potency in test [1] is 6.31 µM (active). Also, the Potency result in test [2], in test [3], in test [4] and in test [6] was “inactive” in each case. Moreover, the activity change, negative = inhibition in test [5] was -13.4% (inactive). The figures for the max response in test [5] (setting [7]) and in test [5] (setting [8]) were -5.03% and -5.79%, respectively.

For the compound `[N-]=[N+]=Nc1nc2c(N)ncnc2n1C1OC(CO)C(O)C1O` (stereo unspecified), the Potency entry in test [1], in test [3], in test [4] and in test [6] was “inactive” throughout. Moreover, the activity change, negative = inhibition in test [5] was -16.2% (inactive). Moreover, the max response turned out to be 12.5% in test [5] (setting [7]) and 1.58% in test [5] (setting [8]).

For `CC12CCC3C(CC3(C)C)C(C)(CCC1=O)O2` (stereo unspecified), the Potency entry in test [1], in test [3], in test [4] and in test [6] was “inactive” throughout. Besides, the activity change, negative = inhibition in test [5] is 8.76% (inactive). Moreover, the max response stood at 19% in test [5] (setting [7]) and 26.9% in test [5] (setting [8]).

As for `COc1ccc2c(c1)OCC(Cc1ccc(OC)c(O)c1)C2=O` (stereo unspecified), the Potency in test [1] is 25.1 µM (active). Besides, the Potency result in test [2], in test [3], in test [4] and in test [6] was “inactive” in each case. Further, the activity change, negative = inhibition in test [5] was 6.62% (inactive). Besides, the values for the max response in test [5] (setting [7]) and in test [5] (setting [8]) were 3.51% and 13%, respectively.

On to `CC1CCC2(C(=O)O)CCC3(C)C(=CCC4C3(C)CCC3[C@@]4(C)CC(O)C(O)[C@@]3(C)CO)C2C1C` (stereo partly specified), for which the Potency result in test [1], in test [3], in test [4] and in test [6] was “inactive” in each case. Also, the activity change, negative = inhibition in test [5] was 3.5% (inactive). Moreover, the max response in test [5] (setting [7]) was found to be 22.9%; in test [5] (setting [8]), 33.5%.

Turning to `O=C(/C=C/c1ccc(O)c(O)c1)O[C@H]1C[C@@](O)(C(=O)O)CC(O)C1O` (stereo partly specified), the Potency result in test [1], in test [3], in test [4] and in test [6] was “inactive” throughout. Also, the activity change, negative = inhibition in test [5] was 12.5% (inactive). Moreover, the max response in test [5] (setting [7]) is 13.7%; in test [5] (setting [8]) it was 29.5%.

Consider `CC(C)C(N)C(=O)NC(Cc1c[nH]c2ccccc12)C(=O)O` (stereo unspecified), for which the Potency result in test [1], in test [3], in test [4] and in test [6] was “inactive” in each case. Further, the activity change, negative = inhibition in test [5] was 7.82% (inactive). In addition, the max response in test [5] (setting [7]) was determined as 15.4%; in test [5] (setting [8]) it was 28.4%.

For `C[C@@]12CCC3c4ccc(OS(=O)(=O)O)cc4CCC3C1CCC2O` (stereo partly specified), the Potency entry in test [1], in test [3], in test [4] and in test [6] was “inactive” in each case. The activity change, negative = inhibition in test [5] is 4.64% (inactive). Besides, the results for the max response in test [5] (setting [7]) and in test [5] (setting [8]) were 6.41% and 9.99%, respectively.

In the case of `CC(=O)OC1CC(O)C(C)(C)C2CC(OC(C)=O)[C@]3(C)C(CC[C@@]4(C)C(c5ccoc5)OC(=O)C5OC534)[C@]12C` (stereo partly specified), the Potency in test [1] is 2.51 µM (active). Also, the Potency result in test [2], in test [3], in test [4] and in test [6] was “inactive” in each case. In addition, the activity change, negative = inhibition in test [5] is 4.32% (inactive). The max response in test [5] (setting [7]) was determined as 12.6%; in test [5] (setting [8]) it was 20.3%.

The values above are taken from PubChem BioAssay (NCATS).
